Shown are actives, neighbours in structure and some others; about 1.2% of the full set was active somewhere.
Gli-Sufu antag: Gli-Sufu pathway antagonism; Sufu-KO-LIGHT fibroblasts, Gli luciferase reporter luminescence; inhibition, % at 5 µM; 340,000 tested, 0.74% active;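 active = inhibition above about 55%, limit read from the data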;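 also: 0% = DMSO-treated cells and 100% = wells with medium but no cells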
NCOA1 inh: inhibits human SRC1 coactivator; Q15788; HEK293 GAL4-SRC1 luciferase reporter, luminescence; inhibition, % at 3.6 µM; 360,000 tested, 0.12% active; AID 588354;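 active = inhibition above the campaign mean plus 3 SD, with each screening campaign given its own cutoff, cut at about 60% in these data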;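 also: 0% = DMSO treated cells and 100% = gossypol at 36 µM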
NCOA3 inh: human NCOA3 inhibition; Q9Y6Q9; HEK293 GAL4-SRC3 luciferase reporter, luminescence; inhibition, % at 3.6 µM; 360,000 tested, 0.17% active;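 active = inhibition above a per-campaign cutoff, the mean of all compounds plus 3 SD, cut at about 60% in these data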;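 also: 0% = DMSO-treated cells and 100% = gossypol-treated cells at 36 µM; higher means less SRC3-driven luciferase light from the GAL4 reporter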
COUP-TFII inh: blocks human COUP-TFII nuclear receptor. HEK293T NGFI-A luciferase reporter, luminescence. 370,000 tested, 0.7% active. inhibition, % at 8.6 µM. P24468;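 active = inhibition above a per-plate cutoff, mean inhibition of test wells between control levels plus 3 SD, cut at about 38% in these data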;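 also: cells cotransfected with COUP-TFII expression vector driving the NGFI-A reporter; 0% = median of COUP-TF2 test wells and 100% = reporter-only cells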
Target sequence (P24468 whole entry, looked up): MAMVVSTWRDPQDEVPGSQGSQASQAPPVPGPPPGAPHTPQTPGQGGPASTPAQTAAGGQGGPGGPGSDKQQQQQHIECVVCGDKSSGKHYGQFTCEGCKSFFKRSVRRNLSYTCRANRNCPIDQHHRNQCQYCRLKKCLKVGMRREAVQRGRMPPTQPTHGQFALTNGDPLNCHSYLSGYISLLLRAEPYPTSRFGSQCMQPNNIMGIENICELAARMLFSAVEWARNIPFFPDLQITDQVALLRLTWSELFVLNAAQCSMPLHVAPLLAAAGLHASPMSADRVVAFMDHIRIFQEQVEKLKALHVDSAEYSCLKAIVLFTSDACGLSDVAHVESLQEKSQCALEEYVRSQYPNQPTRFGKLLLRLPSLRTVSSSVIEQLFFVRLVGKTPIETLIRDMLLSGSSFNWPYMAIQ
NCOA2 inhibitor: inhibits human steroid receptor coactivator 2; Q15596; HEK293 GAL4-SRC2 luciferase reporter, luminescence; inhibition, % at 9 µM; 370,000 tested, 0.17% active;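 active = inhibition above the mean inhibition of all tested compounds plus 3 SD, set per campaign, cut at about 52% in these data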;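 also: 0% = DMSO treated cells and 100% = cells given Gossypol at 36 µM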
NR5A2 inv ag: NR5A2 inverse agonism in reporter assay. O00482. HEK293T StAR-luciferase reporter, LRH-1 transfected, 24 h. inhibition, % at 3.6 µM. 360,000 tested, 0.13% active;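 active = inhibition above the mean inhibition of all tested compounds plus 3 SD, cut at about 73% in these data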;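 also: 0% = DMSO wells and 100% = reporter-only cells lacking LRH-1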
Gli-Sufu confirm: Gli-SUFU antagonism confirmation, single concentration; shares compounds with Gli-Sufu antag; Sufu-KO-LIGHT cells, Gli luciferase reporter, luminescence; inhibition, % at 5 µM; 2,500 tested, 40% active; AID 602428;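 active = mean inhibition at 5 µM reaching about 45%, limit read from the data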;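 also: plate controls were DMSO-treated cells for no effect and wells lacking cells for full effect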
Gli cytotox: cytotoxic in Gli-SUFU antagonist counter-screen | cytotoxicity, % at 5 µM | AID 651994 | shares compounds with Gli-Sufu antag | Sufu-KO-LIGHT cells cytotoxicity, ATP luminescence | 2,500 tested, 32% active;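 active = mean cytotoxicity at 5 µM above about 25%, limit read from the data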;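 also: cells exposed to compound overnight for roughly 16 to 18 hours; plate controls were DMSO wells with cells for no effect and medium without cells for full effect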
Wnt3a cs: inhibits Wnt3a reporter, counter-screen for Gli-SUFU antagonists. shares compounds with Gli-Sufu antag. Wnt-LIGHT cells, Wnt3a-driven luciferase reporter, luminescence. inhibition, % at 6.25 µM. 2,500 tested, 20% active. AID 651995;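 active = mean inhibition above about 25%, limit read from the data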
Starred values were filed as active, the others as inactive; x = not tested or not shown.

SMILES	Gli-Sufu antag	NCOA1 inh	NCOA3 inh	COUP-TFII inh	NCOA2 inhibitor	NR5A2 inv ag	Gli-Sufu confirm	Gli cytotox	Wnt3a cs
C[C@H](O)[C@@H]1CN2CCc3ccc(-c4ccc5c(c4)OCO5)cc3[C@@H]2C[C@@H]1N(C)C(=O)NC1CCCCC1	x	x	x	-10	8	x	x	x	x
CC1CCC(NC(=O)c2cccc(S(=O)(=O)N3CCN(C)CC3)c2)CC1 (stereo not drawn)	-19	-22	-36	6	-29	-22	x	x	x
O=C(Oc1ccccc1N1C(=O)C2CC=CCC2C1=O)c1ccc(Br)cc1 (stereo not drawn)	52	-11	17	4	-14	-3	17	11	-16
CC(C)C(=O)N1CCN(c2ccccc2NC(=O)COc2ccccc2)CC1	54	-28	-7	-13	-1	24	28	10	-22
Cc1ccc(OCC(=O)N2CCc3ccccc3C2)cc1	-4	-15	2	-16	-17	7	x	x	x
CC1CN(c2nc3ccccc3nc2SCC(=O)N2CCN(S(=O)(=O)c3ccc(F)cc3)CC2)CC(C)O1 (stereo not drawn)	x	x	x	25	3	x	x	x	x
O=C(C[C@@H]1C/C=C\C[C@H](NC(=O)OCC2c3ccccc3-c3ccccc32)C(=O)O[C@H](c2ccccc2)CNC1=O)NCCO	54	11	7	-9	-25	-12	59*	34*	-71
COc1cccc(CNC(=O)[C@H]2CCCN2C(=O)[C@H]2CCCN2C(=O)c2cccs2)c1	x	x	x	-14	-8	x	x	x	x
CCn1c(=O)n(CC)c2cc(N3CCCC3)c(NC(=O)c3cccc(C)c3)cc21	-3	16	-9	-10	1	-3	x	x	x
CCCCN1CCc2c(c3ccccc3n2Cc2ccccc2)C1	60*	-9	-21	-9	-41	0	35	1	-31
CC(=O)CC[C@H]1CC[C@]2(CCCN(C(=O)c3ccccc3)C2)O1	x	x	x	-4	-15	x	x	x	x
CC(C)NC(=O)C1CCN(C(=O)c2cc3sccc3n2Cc2ccc(F)cc2)CC1	61*	5	-13	x	x	-24	40	11	8
Cc1ccc(NC(=S)Nc2ccc(OC(F)F)c(Cl)c2)cc1Cl	56*	-117	-4	-13	-9	16	5	-2	-19
COc1cccc(CNC(=O)CN2CCCc3ccccc32)c1	x	x	x	-1	7	x	x	x	x
COC(=O)[C@]12C[C@H](CC(=O)NCCc3ccccc3OC)C(=O)N(Cc3ccc(Cl)cc3Cl)C1=C[C@H](C(C)C)O[C@@H]2C1CC1	x	x	x	3	3	x	x	x	x
C/C(CC(=O)Nc1ccccn1)=N\NC(=O)C(=O)Nc1ccccc1C	56*	-6	9	7	15	-26	20	-1	3
O=C(CN1C(=O)c2ccccc2S1(=O)=O)c1ccccc1	73*	-24	12	21	9	-28	80*	11	93*
COc1ccccc1CCN1CCCC(CN(C)Cc2ccc(OCCO)cc2)C1 (stereo not drawn)	55	2	7	15	2	-6	28	8	-9
O=C(CCl)N1CCN2C(=O)c3ccccc3C12c1ccc(Cl)cc1 (stereo not drawn)	3	-12	0	6	24	14	x	x	x
Cc1ccccc1NC(=O)[C@@H]1CC(=O)O[C@@H]1c1ccccc1	x	x	x	2	-17	x	x	x	x
Cc1c(CCOC(=O)CC23CC4CC(CC(C4)C2)C3)sc[n+]1Cc1ccccc1	54	5	28	21	14	3	58*	32*	-49
CCOC(=O)CN1C(=O)[C@]2(OCCC=C[C@H]2C)c2cc(OC)ccc21	x	x	x	-22	10	x	x	x	x
COc1ccc(C2CC(=O)C(c3ccc(F)cc3)=CN2Cc2ccccc2)cc1 (stereo not drawn)	x	x	x	12	0	x	x	x	x
O=C(NN=Cc1ccco1)c1cccnc1	x	x	x	-6	8	x	x	x	x
CNc1ccccc1C(C)(C)c1cc(-c2cccc(Br)c2)no1	71*	-15	10	33	-24	12	75*	17	26*
SMILES	Gli-Sufu antag	NCOA1 inh	NCOA3 inh	COUP-TFII inh	NCOA2 inhibitor	NR5A2 inv ag	Gli-Sufu confirm	Gli cytotox	Wnt3a cs
c1ccc2[nH]c(COCc3nc4ccccc4[nH]3)nc2c1	x	x	x	-16	x	x	x	x	x
CCOC(=O)c1ccc2c(c1)n(CCO)c(C)[n+]2CC	-1	-8	3	-2	-17	16	x	x	x
CCOC(=O)c1ccccc1S(=O)(=O)N1CCN(c2nc(-c3cccs3)nc3ccccc23)CC1	x	x	x	27	x	x	x	x	x
CCOC(=O)[C@@]12CCCC=C1N(CCc1ccc(Cl)cc1)C(=O)[C@H]2CC(=O)N1CCCCC1	x	x	x	30	-4	x	x	x	x
CC1(C)Cc2c(sc3nc(-c4ccccc4)n(N)c(=O)c23)CO1	74*	-41	-5	12	1	-31	6	-7	-74
O=C(CSc1nc2ccccc2nc1N1CCOCC1)NCc1ccc(Cl)cc1Cl	x	x	x	8	17	x	x	x	x
O=C1/C(=C/c2ccccc2)SC(=S)N1CCCC(=O)N1CCCCC1CCO (stereo not drawn)	59*	4	10	-13	11	7	25	2	-4
CC[C@@H](C)[C@H](C(CC(=O)N1CCCC1[C@@H](OC)[C@H](C)C(=O)N[C@H](Cc1ccccc1)c1nccs1)OC)N(C)C(=O)[C@H](NC(=O)[C@@H](C(C)C)N(C)C)C(C)C (stereo partly drawn)	55	-3	19	-46	18	33	70*	62*	40*
O=C(CSc1nc(=O)n2cc(Cl)ccc2n1)Nc1cccc2ccccc12	91*	-20	8	4	-1	26	17	9	4
CC(C)n1cnc2c(Nc3cccc(Cl)c3)nc(NCCCO)nc21	5	-45	-16	19	-41	11	x	x	x
Clc1ccc(CNC2CCN(Cc3ccccc3)CC2)cc1	30	6	0	5	-23	-4	x	x	x
CC1C(=O)N(Cc2cccc(F)c2)c2ccccc2N1C(=O)c1ccccc1 (stereo not drawn)	-32	-11	-1	-16	-8	-9	x	x	x
